Data reported in the supplement of paper PMC10849652.
About 8,800 targets were measured; listed, in parts, are those with a hit and a random draw of the rest. About 0.5% of all pairs of compound and target were hits. Values without a mark were called inactive.

Tests used:
Assay in all cases: log2 fold change, soluble protein after heating vs DMSO (PISA); higher = thermal stabilisation; K562 lysate, 10 uM; active = over 0.2 and 3.5 SD of the protein, either way, in both replicates (recomputed)
nilotinib = compound: Cc1cn(-c2cc(NC(=O)c3ccc(C)c(Nc4nccc(-c5cccnc5)n4)c3)cc(C(F)(F)F)c2)cn1 [nilotinib]
In short: (§1)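 K562 pellets were dounce-homogenised in PBS pH 7.4 containing 1 mM MgCl2, and the crude extract, at 1 mg/mL protein, was exposed to 10 μM compound for 30 min. Aliquots were heated for 3 min across 48°C-58°C, pooled, brought to 0.5% NP-40 at 4°C and spun at 21,000xg for 90 min, with the supernatant taken as soluble protein. TMTpro 16plex LC-MS/MS with equalised channel sums quantified that protein. Values are log-two fold changes in thermal stability relative to solvent controls, taken from duplicates.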

[1] = compound: Cc1nc(Nc2n[nH]c3c2CN(C(=O)N[C@H](CN(C)C)c2ccccc2)C3(C)C)c2sccc2n1
In short: as §1

dasatinib = compound: Cc1nc(Nc2ncc(C(=O)Nc3c(C)cccc3Cl)s2)cc(N2CCN(CCO)CC2)n1 [dasatinib]
In short: as §1

[2] = compound: Cc1ncc(-c2ccnc(Nc3ccc(S(C)(=O)=O)cc3)n2)n1C(C)C
In short: as §1

[3] = compound: Cn1cc(-c2ccc3c(c2)CCN3C(=O)Cc2cccc(C(F)(F)F)c2)c2c(N)ncnc21
In short: as §1

quisinostat = compound: Cn1cc(CNCC2CCN(c3ncc(C(=O)NO)cn3)CC2)c2ccccc21 [quisinostat]
In short: as §1

tipifarnib = compound: Cn1cncc1[C@@](N)(c1ccc(Cl)cc1)c1ccc2c(c1)c(-c1cccc(Cl)c1)cc(=O)n2C [tipifarnib]
In short: as §1

[4] = compound: NC(=O)Nc1cc(-c2cccc(F)c2)sc1C(=O)N[C@H]1CCCNC1
In short: as §1

[5] = compound: NC(=O)c1cnc(N[C@@H]2CCCC[C@@H]2N)nc1Nc1cccc(-n2nccn2)c1
In short: as §1

[6] = compound: NC1(c2ccc(-c3nc4ccn5c(=O)[nH]nc5c4cc3-c3ccccc3)cc2)CCC1
In short: as §1

[7] = compound: NCC(=O)Nc1ccc(-n2nc(C(F)(F)F)cc2-c2ccc3c(ccc4ccccc43)c2)cc1
In short: as §1

vorinostat = compound: O=C(CCCCCCC(=O)Nc1ccccc1)NO [vorinostat]
In short: as §1

silmitasertib = compound: O=C(O)c1ccc2c(c1)nc(Nc1cccc(Cl)c1)c1ccncc12 [silmitasertib]
In short: as §1

[8] = compound: O=C1NC(=O)C(c2cnc3ccccn23)=C1c1cn2c3c(cc(F)cc13)CN(C(=O)N1CCCCC1)CC2
In short: as §1

entospletinib = compound: c1cn2cc(-c3ccc4cn[nH]c4c3)nc(Nc3ccc(N4CCOCC4)cc3)c2n1 [entospletinib]
In short: as §1

UniProt Q13111, sequence (Q13111 whole entry, looked up): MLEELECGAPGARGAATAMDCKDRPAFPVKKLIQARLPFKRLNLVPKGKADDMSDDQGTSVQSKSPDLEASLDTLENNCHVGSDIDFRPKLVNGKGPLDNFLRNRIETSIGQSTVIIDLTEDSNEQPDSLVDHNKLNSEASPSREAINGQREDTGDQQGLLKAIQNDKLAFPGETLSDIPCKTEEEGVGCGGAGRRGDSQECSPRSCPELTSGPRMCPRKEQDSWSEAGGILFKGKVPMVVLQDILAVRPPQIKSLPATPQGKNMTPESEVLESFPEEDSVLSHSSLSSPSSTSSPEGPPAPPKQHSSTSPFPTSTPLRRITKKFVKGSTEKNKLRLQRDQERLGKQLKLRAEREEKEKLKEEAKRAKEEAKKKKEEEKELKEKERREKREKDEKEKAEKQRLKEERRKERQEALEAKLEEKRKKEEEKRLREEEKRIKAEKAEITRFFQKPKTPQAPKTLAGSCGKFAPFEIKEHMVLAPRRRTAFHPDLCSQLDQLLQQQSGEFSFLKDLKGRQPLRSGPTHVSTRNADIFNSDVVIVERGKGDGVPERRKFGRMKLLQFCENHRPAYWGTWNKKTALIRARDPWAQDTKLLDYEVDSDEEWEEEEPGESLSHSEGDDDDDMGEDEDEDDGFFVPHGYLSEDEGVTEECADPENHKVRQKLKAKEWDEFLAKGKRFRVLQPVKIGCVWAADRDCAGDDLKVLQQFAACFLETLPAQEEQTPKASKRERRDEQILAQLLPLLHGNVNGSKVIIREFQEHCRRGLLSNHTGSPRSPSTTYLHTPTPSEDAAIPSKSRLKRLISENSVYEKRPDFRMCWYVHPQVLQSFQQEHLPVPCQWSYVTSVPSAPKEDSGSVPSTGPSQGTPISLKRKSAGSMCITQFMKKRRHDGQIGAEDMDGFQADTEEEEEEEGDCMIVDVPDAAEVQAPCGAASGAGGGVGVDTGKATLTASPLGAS
UniProt Q8WUX2, sequence (Q8WUX2 whole entry, looked up): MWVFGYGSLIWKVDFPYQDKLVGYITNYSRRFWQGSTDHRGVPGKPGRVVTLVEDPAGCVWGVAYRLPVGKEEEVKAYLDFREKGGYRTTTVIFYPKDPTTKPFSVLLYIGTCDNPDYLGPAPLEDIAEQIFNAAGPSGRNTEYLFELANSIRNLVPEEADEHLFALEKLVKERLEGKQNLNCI
UniProt Q96JB5, sequence (Q96JB5 whole entry, looked up): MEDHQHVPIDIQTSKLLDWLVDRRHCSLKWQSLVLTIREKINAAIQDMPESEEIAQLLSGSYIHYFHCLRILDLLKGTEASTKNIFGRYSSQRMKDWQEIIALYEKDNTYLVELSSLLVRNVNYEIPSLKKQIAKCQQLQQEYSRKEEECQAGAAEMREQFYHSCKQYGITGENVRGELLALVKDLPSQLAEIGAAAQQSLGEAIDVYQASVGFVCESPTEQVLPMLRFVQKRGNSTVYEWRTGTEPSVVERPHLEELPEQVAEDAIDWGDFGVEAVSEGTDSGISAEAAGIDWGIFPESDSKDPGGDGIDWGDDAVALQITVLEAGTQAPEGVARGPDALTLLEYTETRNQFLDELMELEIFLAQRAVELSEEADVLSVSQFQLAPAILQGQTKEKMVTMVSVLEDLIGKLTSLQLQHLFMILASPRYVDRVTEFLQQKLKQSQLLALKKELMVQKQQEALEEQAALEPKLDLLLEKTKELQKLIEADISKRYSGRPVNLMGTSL
UniProt Q8N5S9, sequence (Q8N5S9 whole entry, looked up): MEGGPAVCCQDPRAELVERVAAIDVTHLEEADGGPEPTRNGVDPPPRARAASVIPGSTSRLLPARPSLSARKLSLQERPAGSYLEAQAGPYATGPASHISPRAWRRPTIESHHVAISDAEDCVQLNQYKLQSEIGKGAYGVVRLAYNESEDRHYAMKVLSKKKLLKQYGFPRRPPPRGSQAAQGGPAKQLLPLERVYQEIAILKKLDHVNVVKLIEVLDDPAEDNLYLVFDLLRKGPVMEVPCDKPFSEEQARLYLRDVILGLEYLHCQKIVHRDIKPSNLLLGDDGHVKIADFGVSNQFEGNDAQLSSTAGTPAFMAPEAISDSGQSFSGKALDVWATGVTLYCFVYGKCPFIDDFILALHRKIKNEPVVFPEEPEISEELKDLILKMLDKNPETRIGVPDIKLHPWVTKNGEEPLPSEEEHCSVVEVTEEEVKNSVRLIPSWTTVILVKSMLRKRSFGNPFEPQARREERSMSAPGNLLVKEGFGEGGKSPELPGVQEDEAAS
UniProt P55211, sequence (P55211 whole entry, looked up): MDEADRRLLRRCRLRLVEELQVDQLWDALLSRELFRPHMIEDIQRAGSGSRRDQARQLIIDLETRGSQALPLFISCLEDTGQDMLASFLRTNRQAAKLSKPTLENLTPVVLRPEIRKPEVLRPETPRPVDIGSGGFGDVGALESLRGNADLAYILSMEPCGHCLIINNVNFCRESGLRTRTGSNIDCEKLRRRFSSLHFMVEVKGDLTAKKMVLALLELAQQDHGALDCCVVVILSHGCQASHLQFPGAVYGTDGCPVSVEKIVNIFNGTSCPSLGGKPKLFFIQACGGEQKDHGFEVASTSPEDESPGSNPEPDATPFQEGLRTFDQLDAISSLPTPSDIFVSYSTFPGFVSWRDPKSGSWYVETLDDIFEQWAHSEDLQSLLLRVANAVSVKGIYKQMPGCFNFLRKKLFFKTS
UniProt P42574, sequence (P42574 whole entry, looked up): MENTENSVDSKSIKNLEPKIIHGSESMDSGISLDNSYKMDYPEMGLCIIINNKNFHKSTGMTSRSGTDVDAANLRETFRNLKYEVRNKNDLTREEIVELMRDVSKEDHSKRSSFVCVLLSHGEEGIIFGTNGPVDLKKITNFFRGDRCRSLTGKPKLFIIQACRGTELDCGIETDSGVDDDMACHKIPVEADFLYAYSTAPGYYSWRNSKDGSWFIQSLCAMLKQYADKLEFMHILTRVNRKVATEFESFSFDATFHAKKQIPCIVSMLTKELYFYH
UniProt Q8ND76, sequence (Q8ND76 whole entry, looked up): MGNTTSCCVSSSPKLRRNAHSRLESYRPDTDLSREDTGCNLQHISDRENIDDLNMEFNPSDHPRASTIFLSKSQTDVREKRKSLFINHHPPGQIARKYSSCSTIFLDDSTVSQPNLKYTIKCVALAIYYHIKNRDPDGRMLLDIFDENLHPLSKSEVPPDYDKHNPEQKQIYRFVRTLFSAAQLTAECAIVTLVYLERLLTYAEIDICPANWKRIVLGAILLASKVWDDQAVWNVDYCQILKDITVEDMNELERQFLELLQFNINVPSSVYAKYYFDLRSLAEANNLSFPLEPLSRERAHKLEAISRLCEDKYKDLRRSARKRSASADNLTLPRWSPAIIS
UniProt Q9Y6K0, sequence (Q9Y6K0 whole entry, looked up): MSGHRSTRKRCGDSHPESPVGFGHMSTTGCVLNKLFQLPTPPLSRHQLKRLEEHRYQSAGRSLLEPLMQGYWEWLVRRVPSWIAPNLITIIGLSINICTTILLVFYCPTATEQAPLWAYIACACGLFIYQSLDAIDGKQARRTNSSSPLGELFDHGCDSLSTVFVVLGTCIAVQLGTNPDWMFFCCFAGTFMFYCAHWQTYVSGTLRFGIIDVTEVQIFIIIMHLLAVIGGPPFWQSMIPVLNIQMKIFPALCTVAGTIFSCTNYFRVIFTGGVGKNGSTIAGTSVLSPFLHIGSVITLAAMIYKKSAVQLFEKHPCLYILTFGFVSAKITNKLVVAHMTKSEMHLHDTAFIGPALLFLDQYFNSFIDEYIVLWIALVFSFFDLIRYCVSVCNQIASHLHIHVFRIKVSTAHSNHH
UniProt A6NDU8, sequence (A6NDU8 whole entry, looked up): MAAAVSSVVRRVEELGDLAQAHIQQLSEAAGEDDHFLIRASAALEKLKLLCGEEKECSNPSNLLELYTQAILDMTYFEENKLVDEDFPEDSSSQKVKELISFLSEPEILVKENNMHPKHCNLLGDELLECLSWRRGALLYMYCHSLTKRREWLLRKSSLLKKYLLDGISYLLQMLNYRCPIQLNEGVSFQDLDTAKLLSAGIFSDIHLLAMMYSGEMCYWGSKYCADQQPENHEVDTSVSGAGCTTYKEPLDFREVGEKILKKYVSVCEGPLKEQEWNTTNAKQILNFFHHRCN
UniProt O75808, sequence (O75808 whole entry, looked up): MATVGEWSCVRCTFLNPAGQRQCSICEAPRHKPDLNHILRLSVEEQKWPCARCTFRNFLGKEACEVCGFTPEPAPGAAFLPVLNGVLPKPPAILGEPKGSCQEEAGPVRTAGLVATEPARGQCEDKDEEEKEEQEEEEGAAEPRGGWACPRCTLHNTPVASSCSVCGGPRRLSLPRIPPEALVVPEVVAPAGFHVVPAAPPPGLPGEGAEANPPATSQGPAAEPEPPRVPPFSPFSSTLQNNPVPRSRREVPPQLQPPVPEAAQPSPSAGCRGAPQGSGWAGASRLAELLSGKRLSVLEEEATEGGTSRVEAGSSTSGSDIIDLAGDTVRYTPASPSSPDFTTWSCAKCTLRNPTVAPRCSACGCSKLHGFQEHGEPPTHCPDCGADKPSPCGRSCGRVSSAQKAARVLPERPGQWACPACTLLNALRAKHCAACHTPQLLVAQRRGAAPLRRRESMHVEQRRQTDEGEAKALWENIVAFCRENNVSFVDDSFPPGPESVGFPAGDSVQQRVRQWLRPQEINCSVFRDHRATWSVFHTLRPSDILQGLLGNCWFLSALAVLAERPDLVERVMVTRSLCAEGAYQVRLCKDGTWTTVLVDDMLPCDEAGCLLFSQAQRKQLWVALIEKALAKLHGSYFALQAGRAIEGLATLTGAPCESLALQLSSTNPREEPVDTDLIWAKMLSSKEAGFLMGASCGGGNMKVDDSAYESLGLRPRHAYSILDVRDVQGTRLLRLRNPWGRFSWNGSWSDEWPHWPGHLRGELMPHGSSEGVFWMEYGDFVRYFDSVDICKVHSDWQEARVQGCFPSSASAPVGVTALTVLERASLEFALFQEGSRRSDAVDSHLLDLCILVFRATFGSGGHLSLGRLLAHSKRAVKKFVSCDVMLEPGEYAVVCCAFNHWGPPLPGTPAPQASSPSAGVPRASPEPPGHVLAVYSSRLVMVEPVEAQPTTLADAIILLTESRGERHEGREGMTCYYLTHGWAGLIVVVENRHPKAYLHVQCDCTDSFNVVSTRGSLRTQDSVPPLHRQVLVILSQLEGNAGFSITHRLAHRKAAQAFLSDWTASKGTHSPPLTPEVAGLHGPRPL

Row | Target | log2 fold change (nilotinib) | log2 fold change [1] | log2 fold change (dasatinib) | log2 fold change [2] | log2 fold change [3] | log2 fold change (quisinostat) | log2 fold change (tipifarnib) | log2 fold change [4] | log2 fold change [5] | log2 fold change [6] | log2 fold change [7] | log2 fold change (vorinostat) | log2 fold change (silmitasertib) | log2 fold change [8] | log2 fold change (entospletinib)
1 | CES2 isoform 4 (UniProt O00748) | -0.073 | -0.115 | 0.065 | 0.098 | -0.087 | -0.042 | 0.05 | -0.029 | 0.033 | 0.001 | 0.049 | 0.307 | -0.093 | 0.177 | -0.034
2 | C2CD5 isoform 3 (UniProt Q86YS7) | -0.036 | 0.074 | -0.053 | 0.046 | 0.01 | 0.013 | -0.053 | 0.024 | 0.01 | -0.044 | 0.01 | 0.086 | -0.059 | 0.049 | 0.009
3 | CHAF1A (UniProt Q13111) | -0.027 | 0.032 | -0.068 | 0.008 | -0.032 | -0.053 | 0.019 | -0.001 | -0.031 | 0.036 | 0.004 | -0.402 (active) | -0.004 | 0.004 | -0.082
4 | CHD4 isoform 2 (UniProt Q14839) | 0.006 | 0.008 | -0.011 | -0.006 | 0.015 | -0.038 | -0.008 | 0.031 | 0.01 | 0.001 | 0.023 | -0.284 (active) | -0.006 | 0.015 | -0.01
5 | CASP3 (UniProt P42574) | 0.032 | -0.024 | 0.053 | 0.023 | 0.008 | -0.029 | -0.033 | 0 | -0.01 | 0.022 | -0.031 | 0.058 | -0.02 | 0.007 | -0.027
6 | C5orf51 (UniProt A6NDU8) | -0.061 | 0.006 | -0.029 | 0.017 | 0.02 | -0.066 | 0.026 | 0.1 | 0.002 | -0.023 | 0.042 | -0.501 (active) | 0.036 | -0.003 | 0.015
7 | CAMKK1 isoform 2 (UniProt Q8N5S9) | -0.013 | 0.144 | 0.05 | 0.064 | 0.189 | -0.072 | -0.064 | 0.047 | -0.002 | 0.007 | 0.006 | -0.255 | 0.072 | -0.007 | -0.078
8 | CASP9 (UniProt P55211) | -0.004 | 0.006 | -0.055 | -0.012 | -0.013 | -0.056 | 0.005 | 0.056 | -0.011 | 0.007 | 0.011 | -0.342 (active) | -0.004 | 0.019 | -0.002
9 | CEP76 (UniProt Q8TAP6) | -0.005 | -0.021 | -0.002 | -0.021 | -0.005 | -0.241 (active) | 0.006 | -0.01 | -0.015 | -0.02 | -0.1 | -0.055 | 0.027 | -0.051 | 0.039
10 | CCNY (UniProt Q8ND76) | 0.017 | 0.016 | -0.021 | 0.05 | 0.065 | -0.216 | 0.057 | 0.077 | -0.022 | 0.025 | 0.076 | -0.822 (active) | -0.018 | -0.002 | -0.074
11 | CAPN15 (UniProt O75808) | 0.018 | -0.045 | -0.124 | 0.014 | 0.007 | 0 | 0.04 | 0.025 | -0.08 | 0.054 | 0.028 | -0.504 (active) | -0.016 | -0.081 | -0.043
12 | BCKDK (UniProt O14874) | 0.008 | 0.001 | 0.023 | -0.061 | 0.058 | 0.094 | -0.058 | -0.092 | -0.029 | 0.052 | -0.01 | 0.025 | 0.052 | -0.271 (active) | -0.053
13 | CCNH (UniProt P51946) | -0.013 | 0.106 | 0.03 | -0.001 | 0.015 | 0.016 | -0.043 | -0.009 | 0.026 | 0.013 | 0.028 | -0.43 (active) | 0.02 | -0.07 | 0.02
14 | CDC42BPA isoform 6 (UniProt Q5VT25) | -0.01 | 0.003 | 0.012 | 0.013 | 0.048 | 0.025 | 0 | 0.004 | -0.002 | 0.024 | -0.008 | -0.224 (active) | 0.018 | 0.001 | 0
15 | ATP2B4 (UniProt P23634) | -0.05 | 0.098 | -0.031 | 0.003 | 0.021 | 0.164 | -0.028 | -0.019 | 0.019 | 0.008 | -0.026 | -0.042 | -0.003 | -0.079 | -0.042
16 | CAPNS1 (UniProt P04632) | -0.007 | 0.027 | 0.035 | -0.002 | -0.014 | 0.078 | 0.017 | -0.077 | -0.05 | 0.01 | -0.08 | 0.07 | -0.007 | -0.039 | 0.033
17 | CDK5RAP3 isoform 4 (UniProt Q96JB5) | 0.003 | -0.016 | -0.067 | 0.006 | 0.045 | -0.03 | -0.043 | 0.023 | 0.026 | -0.007 | 0.046 | 0.026 | 0.068 | 0 | 0.012
18 | CEPT1 (UniProt Q9Y6K0) | -0.053 | -0.015 | -0.018 | 0.028 | 0.06 | -0.021 | -0.068 | 0.028 | -0.008 | -0.094 | -0.037 | 0.103 | -0.016 | 0.029 | -0.016
19 | CHAC2 (UniProt Q8WUX2) | 0.004 | 0.043 | -0.022 | -0.024 | 0.036 | -0.066 | 0.041 | 0.019 | 0.017 | -0.027 | -0.158 | 0.066 | -0.02 | -0.012 | -0.052
20 | CALM2 (UniProt P0DP24) | -0.009 | 0.014 | -0.013 | 0.022 | -0.001 | -0.178 | 0.016 | -0.053 | -0.014 | -0.06 | 0.008 | -0.027 | 0.064 | -0.121 | -0.048
